Source: PubChem BioAssay AID2069 (Sanford-Burnham Center for Chemical Genomics, 2009)
The whole screen tested about 1,200 compounds, of which about 210 (18%) were called active. The list is a sample of the results. A number with no mark means an inactive call. Cut-off read from the data, not from the text of the source: active = inhibition above about 30%; inactive = the rest.

test: HTRF signal interference by compounds, confirmation, artefact control for SUMOylation inhibitor project, biochemical, uHTS (AID 2069); conditions: HTRF interference counterscreen, fluorescence, at 35 µM, stronger effect = higher value

Row | SMILES | inhibition
1 | O=C(NCc1ccco1)Nc1ccc2snnc2c1 | 38.8% (active)
2 | COc1ccc2nc(/C(C#N)=C\c3ccc(C(=O)O)cc3)[nH]c2c1 | 47.6% (active)
3 | COc1ccccc1C(=O)Nc1ccc(-c2nnn(CC(=O)NCc3ccco3)n2)cc1 | 13.7%
4 | COc1ccc(N2C3=C(CC4=C2CCCC4=O)C(=O)CCC3)cc1 | 18.1%
5 | S=c1[nH]nc(-c2cccnc2)n1/N=C/C=C/c1ccco1 | -1.7%
6 | O=C(N/N=C/c1ccc(-c2ccc(Cl)c(C(=O)O)c2)o1)c1cc2c(ccc3ccccc32)o1 | 50.7% (active)
7 | COc1cc(OC)c(/C=N/NC(=O)c2ccc(NC(C)=O)cc2)cc1Br | 23.1%
8 | CCOc1cccc(CNc2ccc(O)cc2)c1OCc1ccc(Cl)cc1Cl | 17.7%
9 | COc1ccc(-n2c(NC(=O)c3ccco3)c(C#N)c3nc4ccccc4nc32)cc1 | 4.15%
10 | O=c1[nH]c(Nc2ccc(F)cc2)cc2ccccc12 | 29.8%
11 | Cn1c(-c2ccc(C=O)s2)nc2c3ccccc3c3ccccc3c21 | 22.3%
12 | O=C(O)/C=C/c1cn(-c2ccccc2)nc1-c1cc2ccccc2o1 | 41.2% (active)
13 | COc1ccc2oc(=O)c(/C(C)=N/NC(=O)c3ccncc3)cc2c1 | 18.8%
14 | CSc1nnc(SCc2nc3sc(C(=O)O)c(C)c3c(=O)[nH]2)s1 | 31.2% (active)
15 | O=[N+]([O-])c1ccc2nc(CCCc3nc4ccc([N+](=O)[O-])cc4[nH]3)[nH]c2c1 | 28.1%
16 | CCOc1ccc(NC(=O)c2ccc(NC(=O)c3ccc(CN4CCOCC4)cc3)cc2)cc1 | 5.55%
17 | CCc1cccc(NC(=S)Nc2cccc3ccccc23)c1 | 2.95%
18 | O=C(Nc1ccc2oc(-c3ccc4ccccc4c3)nc2c1)c1ccc2c(c1)OCCO2 | 8.15%
19 | Cc1ccc(C(=O)c2c3ccc(N)cc3nn2CCC(N)=O)cc1 | 14.2%
20 | CCOC(=O)N1CCN(C2=C(NS(=O)(=O)c3ccc(NC(C)=O)cc3)C(=O)c3ccccc3C2=O)CC1 | -27.3%
21 | O=C(c1cccn2c(=O)c3cc(Cl)ccc3nc12)N1CCOCC1 | 44.6% (active)

Row | SMILES | inhibition
22 | O=C(O)/C=C\c1cn(-c2ccccc2)nc1-c1cc2ccccc2o1 | 48.1% (active)
23 | Cc1c(CC(=O)O)c(=O)oc2c(C)c(OCc3ccc(F)cc3Cl)ccc12 | -7.8%
24 | Cc1ccc(-c2[nH]ncc2/C=N/n2c(C)nc3ccccc3c2=O)cc1 | -0.85%
25 | O=C(NC(=S)Nc1c(Cl)ccc2nsnc12)c1ccco1 | -7.55%
26 | CC(=O)Oc1ccc2c(C)c(CC(C)O)c(=O)oc2c1 (stereo not drawn) | 42.2% (active)
27 | O=C(Nc1ccc(N2CCOCC2)c2nonc12)C1CCCC1 | -18.9%
28 | CC1CCN(Cc2cc(=O)oc3cc(O)c(Cl)cc23)CC1 | 50.5% (active)
29 | N#Cc1c(=O)c2nc(NCc3ccccc3)ncc2n2ccccc12 | 26%
30 | CCOC(=O)c1c(CSc2ccccc2)n(C)c2cc(Br)c(OCC(O)CNC(CO)(CO)CO)cc12 (stereo not drawn) | 0.05%
31 | N#Cc1c(-c2cccs2)nc(SCc2ccc(Cl)cc2)[nH]c1=O | 21.6%
32 | Cc1ccc(NC(=O)Nc2ccno2)cc1 | 48.2% (active)
33 | CN(NC(=O)c1ccc(Cl)cc1)c1ncc(C(F)(F)F)cc1Cl | 4.95%
34 | Oc1ccc(Br)cc1CNc1cccc2cccnc12 | -17.6%
35 | O=C1C(NS(=O)(=O)c2cccs2)=C(N2CCN(c3cccc(C(F)(F)F)c3)CC2)C(=O)c2ccccc21 | -7.25%
36 | N#Cc1cnn2c(-c3ccccc3)ccnc12 | 36.5% (active)
37 | Cc1cc2c(NC(=O)Nc3ccc(C(C)(C)C)cc3)cccc2nn1 | 18.8%
38 | S=c1[nH]nc(-c2cc(-c3ccccc3)n[nH]2)n1/N=C/c1ccc(Br)s1 | -6.25%
39 | O=C(NN1C(=O)/C(=C/C=C/c2ccco2)SC1=S)c1ccncc1 | 16.8%
40 | C/C(=N\NC(=O)c1cc(O)ccc1O)c1cccc(NC(=O)c2ccc(Cl)cc2)c1 | -7.9%
41 | Cc1ccc(C(=O)N[C@H](C(=O)Nc2cc(Cl)cc(Cl)c2)C(C)C)cc1 | 3.15%
42 | O=C1c2nc3cc(-c4ccco4)[nH]n3c(=O)c2CN1C1CCCCC1 | 29.8%

Row | SMILES | inhibition
43 | O=C1Nc2ccc(C(F)(F)F)cc2N2CCCC12 (stereo not drawn) | 5.75%
44 | O=[N+]([O-])c1ccc(C=Nc2cccc3ccccc23)s1 | 5.6%
45 | Cc1cccn2c(=O)c3cc(C#N)c(=NC(=O)c4ccco4)n(Cc4ccco4)c3nc12 | 23.1%
46 | c1coc(-c2nnc(-c3ccco3)nn2)c1 | 7.95%
47 | Cc1c(C(=O)Nc2ccc(F)cc2)cn2c(nc3ccccc32)c1C#N | 19.4%
48 | CC1=C(C#N)C(=O)NC(=O)/C1=C\c1ccc(-c2ccc(C)cc2[N+](=O)[O-])o1 | -1.55%
49 | Cc1ccc(NC(=O)CN2C(=O)S/C(=C/c3ccc(-c4cc(C(=O)O)ccc4C)o3)C2=O)cc1C | 37.2% (active)
50 | CC(=O)Nc1ccc(-c2nc3ccc(NC(C)=O)cc3o2)cc1 | 40.8% (active)
51 | Fc1cccc(-n2c(-c3cccs3)nc3nc4ccccc4nc32)c1 | 30.1% (active)
52 | O=C(Nc1ccc2oc(-c3cccc4ccccc34)nc2c1)c1ncn[nH]1 | 16.2%
53 | COc1ccc2oc(=O)c(C(=O)NCc3ccco3)cc2c1 | 48.4% (active)
54 | O=C(NNC(=O)c1sc2ccccc2c1Cl)Nc1ccc(Cl)cc1 | -5%
55 | O=C1NC(=Nc2ccc3ccccc3c2)S/C1=C/c1ccco1 | 9.5%
56 | CC1(OC(=O)c2cccs2)C(=O)C=C2C=C3CCCN3C=C2C1=O (stereo not drawn) | 7.4%
57 | CCCCCc1c2c(cc(O)c1C(=O)O)OC(=O)c1c(cc(OC)cc1C(=O)CCCC)O2 | 11.2%
58 | Cc1[nH][nH]c(=O)c1C(c1c(C)[nH][nH]c1=O)c1cn(C)c2ccccc12 | -22.4%
59 | N=c1c(S(=O)(=O)c2ccc(Br)cc2)cc2c(=O)n3ccccc3nc2n1Cc1ccco1 | -13.2%
60 | COC(=O)c1cc2c(C)[nH]c(C)c2cc(C(=O)OC)c1=O | 3.75%
61 | O=C(N/N=C/c1cc(Cl)cc([N+](=O)[O-])c1O)c1ccccc1NS(=O)(=O)c1cccs1 | 39.8% (active)
62 | COc1cc2c(-c3ccc(O)cc3)nc3c(c(C)nn3-c3ccccc3)c2cc1OC | 9.45%
63 | O=[N+]([O-])c1ccccc1/C=C/C=N/n1c(-c2cc(-c3ccccc3)n[nH]2)n[nH]c1=S | -4%
